± gives the standard deviation of the averaged measurements. In all, about 33,000 sequences were measured (“E-score (dimensionless, -0.5 to 0.5)”: median about -0.049, highest 2% from about 0.37 on). What follows is part of a selection rich in the highest values, with near analogues and random picks from the rest.

For this test, the system named is T1, PmTbr T-box DNA-binding domain (GST fusion).
T1 sequence: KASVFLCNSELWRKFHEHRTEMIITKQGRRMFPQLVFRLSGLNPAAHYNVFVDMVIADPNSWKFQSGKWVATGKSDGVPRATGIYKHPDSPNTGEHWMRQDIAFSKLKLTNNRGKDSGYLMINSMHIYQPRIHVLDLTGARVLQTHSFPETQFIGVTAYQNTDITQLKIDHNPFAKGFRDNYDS
Nature of the test: PBM E-score of 8-mer (E-score (dimensionless, -0.5 to 0.5)); Tbr is Tbrain of the sea star Patiria miniata (Pm) or the sea urchin Strongylocentrotus purpuratus (Sp); higher = stronger binding preference. Particulars: the construct has about 5 more residues each side. Put shortly: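 Using the Universal PBM Analysis Suite, every ungapped 8-mer received an enrichment E-score averaged over duplicate arrays. Probe intensities came from double-stranded Universal Agilent oligonucleotide arrays incubated with 200 nM GST-fused Tbr T-box DNA-binding domain in PBS (pH 7.5). That protein was expressed in BL21 E. coli at 20 °C and purified by glutathione affinity chromatography.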
As to AGTATTGG, the “PBM E-score of 8-mer” value is -0.0858 ± 0.022.

CCGTTGGC: the “PBM E-score of 8-mer” value turned out to be 0.151 ± 0.01. The value for CTGTGCTA was 0.0225 ± 0.0027; that for GACCCTTA was -0.0822 ± 0.0071; that for GGTGACGA was 0.429 ± 0.013. With TATTCCGA, the “PBM E-score of 8-mer” value was -0.274 ± 0.013. Under ACCCTTGC stands 0.0156 ± 0.051; under CACTTCCG, 0.37 ± 0.013; under CAGGTGTC, 0.4791 ± 0.0044.

Consider GAAGTGAA, for which the “PBM E-score of 8-mer” value is 0.219 ± 0.011.

TGCGTTAA: the “PBM E-score of 8-mer” value is 0.109 ± 0.017. The value for ACGGTGCA was 0.0807 ± 0.013. The value for ATTGACAC was 0.412 ± 0.0065; that for TACACCGA was 0.042 ± 0.083. The value for CAAGGTGC was 0.4331 ± 0.00078; that for GGTCAACA was 0.123 ± 0.0043.

Turning to GGTGAACA, the “PBM E-score of 8-mer” value was found to be 0.00576 ± 0.0094. For ACGAAGCT, the “PBM E-score of 8-mer” value was -0.143 ± 0.014. The value for AGAGGTGG was 0.316 ± 0.0057. Consider GAGCTAGA, for which the “PBM E-score of 8-mer” value turned out to be -0.00238 ± 0.087. Under AACAATAT stands 0.00943 ± 0.055; under AATTGGAA, -0.0872 ± 0.056; under AGTGTCAA, 0.447 ± 0.0063. The value for ATCGACAC was 0.398 ± 0.025; that for AGCTGTTG was 0.2441 ± 0.0021.

As to CGGCTGTC, the “PBM E-score of 8-mer” value worked out at 0.0205 ± 0.07. Under CTAGTCCC stands -0.132 ± 0.064; under AGCTGTGC, 0.182 ± 0.0098.

Take AAATGTGT: the “PBM E-score of 8-mer” value came out at 0.432 ± 0.011. The value for ATTGTCAA was 0.248 ± 0.039.

AGGCGACG: the “PBM E-score of 8-mer” value is 0.268 ± 0.0026.

For CCTAACAG, the “PBM E-score of 8-mer” value is 0.128 ± 0.033.

Consider CACACTCA, for which the “PBM E-score of 8-mer” value was 0.3814 ± 0.0034. As for GCCATAGA, the “PBM E-score of 8-mer” value was found to be -0.0661 ± 0.067. The value for CGGCCTAA was -0.0861 ± 0.036; that for CCGACACA was 0.37 ± 0.028. For the sequence CATTCTTA, the “PBM E-score of 8-mer” value came out at -0.235 ± 0.007. The value for ATACCTGG was 0.139 ± 0.025; that for GGGTGAGA was 0.406 ± 0.009. Under GTCACATA stands 0.263 ± 0.0064; under ATGGCACC, 0.387 ± 0.011; under AAGATCGA, -0.152 ± 0.084. Regarding CACATTTC, the “PBM E-score of 8-mer” value amounted to 0.3486 ± 0.0015. The value for CAATCATA was -0.102 ± 0.056; that for GGATGTTA was -0.00674 ± 0.011; that for CGTCACAA was 0.175 ± 0.033. The value for TTAGTGAA was -0.048 ± 0.037; that for AAGGTGTC was 0.4879 ± 0.0035. Consider GACAAGGC, for which the “PBM E-score of 8-mer” value was 0.101 ± 0.025. Under AGAAGGTA stands -0.2003 ± 0.00059; under ATTGTCAC, 0.427 ± 0.016; under TTAAGAAA, -0.165 ± 0.066. The value for ATCCAGCA was -0.175 ± 0.032; that for TCCTGCCA was 0.183 ± 0.019. The value for ACTGACAT was 0.0983 ± 0.064; that for ACGGTGCG was 0.309 ± 0.042; that for GTGTGAGA was 0.4583 ± 0.0027. On to GCTGTTAA, for which the “PBM E-score of 8-mer” value is 0.199 ± 0.089. The value for GTCGCGAA was 0.33 ± 0.02. Under TCTGACAA stands 0.112 ± 0.048; under AGAGCACT, -0.194 ± 0.044; under CACTGTGG, -0.16 ± 0.098. In the case of AATCACAC, the “PBM E-score of 8-mer” value turned out to be 0.462 ± 0.0075. Turning to CGTGGCTA, the “PBM E-score of 8-mer” value came out at -0.139 ± 0.056. The value for AAACCAAG was -0.0652 ± 0.0092. Consider GCGACACA, for which the “PBM E-score of 8-mer” value is 0.302 ± 0.022. The value for AGAACGAG was -0.0902 ± 0.0033.

Regarding GACCTCTC, the “PBM E-score of 8-mer” value stood at -0.109 ± 0.026. The value for GTTTTTAA was -0.131 ± 0.14; that for GCTAACCC was 0.00156 ± 0.0032; that for ATGTGTGA was 0.4845 ± 0.00059. The value for ACGACACT was 0.298 ± 0.0045. Under GAACCTTA stands -0.144 ± 0.042; under GAGGTGCC, 0.409 ± 0.03. With AACGTGTG, the “PBM E-score of 8-mer” value was 0.3941 ± 0.0015. The value for AACACTTC was 0.442 ± 0.014; that for TAGGGTAA was -0.0929 ± 0.022; that for ACAGCTAC was 0.115 ± 0.032. For AGAGTTAT, the “PBM E-score of 8-mer” value was -0.0216 ± 0.013. As for ATGACCAT, the “PBM E-score of 8-mer” value was determined as -0.23 ± 0.0083. The value for ACGGTGTC was 0.26 ± 0.076; that for CCACTTAC was 0.201 ± 0.0076; that for GTGCGAGA was 0.43391 ± 0.00018.

As for CCACCTCC, the “PBM E-score of 8-mer” value is 0.305 ± 0.024. Consider GTGTTGGA, for which the “PBM E-score of 8-mer” value is 0.382 ± 0.0051. Under CGATTCAC stands 0.143 ± 0.0046. Under GGGTGGTA stands 0.121 ± 0.07; under GCAAGCCA, -0.221 ± 0.037.

As to AATGTCAC, the “PBM E-score of 8-mer” value turned out to be 0.329 ± 0.034.

Consider CTCCTGCC, for which the “PBM E-score of 8-mer” value was -0.0358 ± 0.0023. On to GTTGTTGA, for which the “PBM E-score of 8-mer” value was 0.245 ± 0.029. With GCCGTGCC, the “PBM E-score of 8-mer” value is 0.0438 ± 0.036. Under ACCTATTG stands 0.129 ± 0.034; under AACTGCAT, -0.201 ± 0.029.
